# Tested on: PXR homodimer (NR concentration 270 nM)
# Assay: PBM binding z-score (relative to random genomic background probes); higher = stronger binding; sequences stand for … in GC…GCGATTGACAGCGTAGAATGAAGG
# Summary of the method: (§1)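 Custom Agilent 4×180K protein-binding microarrays carried double-stranded probes, each with a 34-nt variable region. These regions held direct-repeat seeds, single-nucleotide variants, half-site ablations and random human genomic background sequences. Ligand-free nuclear receptor dimers were incubated on the arrays for 1 h, antibodies against each partner (one per run) detected binding, and scanned fluorescence was regression-normalized. Binding z-scores take the random background probes as reference.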
row,Sequence,PBM binding z-score
1,CGTCCAAGGTCAAGGTCGGTGAAAGAGACTCGAA,0.887
2,TCTTGTAGATCAATAGAGGTTCAGAAAGTGCGCT,0.746
3,CCTACTGGGCCAACGTCATTGATCAGTCAAAGCA,-0.509
4,AGAACGAGGGCACGCAGAGTTGATAGCAGAGTAG,0.0867
5,GCCTATAGGTAATACAAGGTGAAAGTCCGATTGT,0.00334
6,TAGCCTAGGTCATTGGGCGAGTATAGTACGCATC,-0.283
7,ACAGACAGGTGAGTGAAGGTAACTAAGCTGGACG,-0.0557
8,TTACCAAGTTGAGCTGAGGTCGTTGATCCAACTC,0.614
9,TGAGTGAGGTTAAAGATCAGGGAACGTGGCGTCG,0.027
10,CCTCGGAGGACTGAAGGTCAGAGCTGTCCGCTTT,-0.196
11,CCTACTGGGCCACGGTCATTGATCAGTCAAAGCA,-0.0793
12,GGAACGAGGACATTCGAGTTGATAGCATGGCGAT,0.409
13,CTACCAAGGAGAACAAGGTCGTTGATTACTATTC,1.05
14,TCGAGTAGGTTGGGGGCATTCAGAATGGCGTCGA,1.75
15,CCAGATAGGTGAAAGGTAACTCAGTCTGGTACGC,0.111
16,ACTCGGAGGACAAAGGCCAGAGCTACGCCAGTGA,-0.627
17,CAAACTAGGTCAAGTTCAAAGTCGGTTTGTGCCA,6.98
18,GTACCAAGGTGGATAGGTCGTTGATGAGTAGGCG,0.137
19,TCTGCTCGGTCAGTTGGTCAGCTAACGAGCTGCC,-1.11
20,CATACAGTGTCAGCTAGGCCAGAGTAGGGACGGC,-0.457

row,Sequence,PBM binding z-score
1,CGTCCAAGGACAAAGGTCAGTGAAGAGATGACGG,0.71
2,TCTATTACTTGATTAGGGCAACCGAAACAGCGGA,0.132
3,ACTATTAGTTGAGACGAGGACAACCGATAGGTTG,0.155
4,GGTATTAGTTGAAAGGGCAACCGAATGATTCTCG,1.44
5,CCGACTGGGGCAAGGGTACCATAACGCACAGCCA,-0.439
6,CGTCCAAGGTCAGCAGGTCAGTGACAGCGACGTG,0.701
7,CAAGCTAGGTCACGAAAGGTCAAAGTCGAATGAC,3.04
8,TAGCCTAGGTCATGCGGGCCATTATAGTGTCGGC,0.0749
9,CAAACTAGGTCACCGGAAGGTCAAAGACCGCATG,1.46
10,TCATATAGGTAAATGCTAGGTGAAAGCCCGATCT,-0.0207
11,CTCGAAAGGTCGTGCTCAGGCGAGTATACCAAAC,-0.312
12,GCTAGTTGGTCAGTAAAAGTTCACACACCGGTCG,3.27
13,CCGACTGGGGCATAAGGTTACCTTAAGCCAGCCC,-0.44
14,TAGCCTAGGTCATTCAGGGGCCAGTAAAGAAAGC,-0.023
15,CATACTGGGTCAGCTAGGCCAGAGTAGGGACGGC,-0.327
16,CAGCCTAGGTCAGTGCCAGTATAGGAGGAACGTT,-0.197
17,TCTCGGAGGACACGAAAGGTCAGATCTCGACATC,0.563
18,CAAACTAGGTCAAAGGTCCAAGTCGAGCCAACCA,0.0421
19,CAAACTAGGTCCAAGGTCAAAGTCGAGCCAACCA,1.57

# Tested on: RARa:RXR (NR concentration 270 nM, RXRa partner concentration 90 nM)
# Assay: as above
# Summary of the method: as §1
row,Sequence,PBM binding z-score
1,CGTCCAAGGTCAAGGTCGGTGAAAGAGACTCGAA,5.05
2,TCTTGTAGATCAATAGAGGTTCAGAAAGTGCGCT,0.485
3,CCTACTGGGCCAACGTCATTGATCAGTCAAAGCA,0.0251
4,AGAACGAGGGCACGCAGAGTTGATAGCAGAGTAG,1.22
5,GCCTATAGGTAATACAAGGTGAAAGTCCGATTGT,0.994
6,TAGCCTAGGTCATTGGGCGAGTATAGTACGCATC,2.09
7,ACAGACAGGTGAGTGAAGGTAACTAAGCTGGACG,0.0664
8,TTACCAAGTTGAGCTGAGGTCGTTGATCCAACTC,1.76
9,TGAGTGAGGTTAAAGATCAGGGAACGTGGCGTCG,3.26
10,CCTCGGAGGACTGAAGGTCAGAGCTGTCCGCTTT,1.28
11,CCTACTGGGCCACGGTCATTGATCAGTCAAAGCA,-0.106
12,GGAACGAGGACATTCGAGTTGATAGCATGGCGAT,0.177
13,CTACCAAGGAGAACAAGGTCGTTGATTACTATTC,1.17
14,TCGAGTAGGTTGGGGGCATTCAGAATGGCGTCGA,1.98
15,CCAGATAGGTGAAAGGTAACTCAGTCTGGTACGC,2.13
16,ACTCGGAGGACAAAGGCCAGAGCTACGCCAGTGA,-0.794
17,CAAACTAGGTCAAGTTCAAAGTCGGTTTGTGCCA,3.97
18,GTACCAAGGTGGATAGGTCGTTGATGAGTAGGCG,-0.144
19,TCTGCTCGGTCAGTTGGTCAGCTAACGAGCTGCC,-0.352
20,CATACAGTGTCAGCTAGGCCAGAGTAGGGACGGC,-0.228

row,Sequence,PBM binding z-score
1,CGTCCAAGGACAAAGGTCAGTGAAGAGATGACGG,3.79
2,TCTATTACTTGATTAGGGCAACCGAAACAGCGGA,0.779
3,ACTATTAGTTGAGACGAGGACAACCGATAGGTTG,1.33
4,GGTATTAGTTGAAAGGGCAACCGAATGATTCTCG,1.88
5,CCGACTGGGGCAAGGGTACCATAACGCACAGCCA,-0.197
6,CGTCCAAGGTCAGCAGGTCAGTGACAGCGACGTG,5.22
7,CAAGCTAGGTCACGAAAGGTCAAAGTCGAATGAC,7.85
8,TAGCCTAGGTCATGCGGGCCATTATAGTGTCGGC,2.7
9,CAAACTAGGTCACCGGAAGGTCAAAGACCGCATG,7.13
10,TCATATAGGTAAATGCTAGGTGAAAGCCCGATCT,1.05
11,CTCGAAAGGTCGTGCTCAGGCGAGTATACCAAAC,3.16
12,GCTAGTTGGTCAGTAAAAGTTCACACACCGGTCG,2.53
13,CCGACTGGGGCATAAGGTTACCTTAAGCCAGCCC,1.22
14,TAGCCTAGGTCATTCAGGGGCCAGTAAAGAAAGC,3.28
15,CATACTGGGTCAGCTAGGCCAGAGTAGGGACGGC,0.776
16,CAGCCTAGGTCAGTGCCAGTATAGGAGGAACGTT,0.516
17,TCTCGGAGGACACGAAAGGTCAGATCTCGACATC,3.78
18,CAAACTAGGTCAAAGGTCCAAGTCGAGCCAACCA,5.03
19,CAAACTAGGTCCAAGGTCAAAGTCGAGCCAACCA,3.71

# Reference: the supplement of paper PMC6555819
